PLK1 PBD block = inhibitors of human PLK1 polo-box domain binding | Plk1 PBD binding of FITC phosphopeptide, fluorescence polarization | P53350 | AID 720504 | 360,000 compounds, 2.8% hits | Potency, µM, without a hit: max response, negative = inhibition, usual class: inhibitors; further: series mostly up to about 57 µM; on the % scale 0 is the no-effect control and ±100 the full control effect; nearly all actives have a fitted effect of over 65% in size
JMJD2A Tudor inh = JMJD2A Tudor domain (human) inhibition; AlphaScreen JMJD2A-Tudor / H3K4me3 peptide binding; O75164; Potency, µM (doses to about 114 µM), inactives show at the highest dose activity change, negative = inhibition, usual class: inhibitors; 390,000 compounds, 4.4% hits; further: on the % scale 0 is the no-effect control and ±100 the full control effect; nearly all actives have a fitted effect of over 50% in size
HP1b chromo inh = HP1-beta chromodomain-methylated histone interaction inhibition. AID 540317. P83916. 390,000 compounds, 0.56% hits. Potency, µM (doses to about 114 µM), for inactives: at the top dose activity change, negative = inhibition, hits mostly inhibitors. AlphaScreen HP1-beta / biotin-H3K9me3 peptide binding; further: nearly all actives have a fitted effect of over 70% in size
Target sequence (P83916 whole entry, looked up): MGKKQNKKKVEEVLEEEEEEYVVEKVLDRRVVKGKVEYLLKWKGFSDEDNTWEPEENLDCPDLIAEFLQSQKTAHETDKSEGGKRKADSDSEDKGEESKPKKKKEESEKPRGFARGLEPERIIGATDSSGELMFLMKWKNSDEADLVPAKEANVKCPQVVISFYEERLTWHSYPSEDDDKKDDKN
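Compound inhibition of the preformed complex between 50 nM HP1-beta and 50 nM biotinylated H3K9me3 peptide was read by AlphaScreen. Buffer was PBS pH 7.4 with 0.01% Tween-20. Incubations ran 30 min at room temperature, with 10 ug/mL donor/acceptor beads.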
G9a inh-1 = G9a (human) methyltransferase inhibition. Q96KQ7. G9a H3K9 monomethylation, AlphaScreen, 2 h. Potency, µM (doses to about 102 µM), for the others: at the highest dose activity, negative = inhibition, actives largely listed as inhibitors. 350,000 compounds, 8.8% hits; further: on the % scale 0 is the no-effect control and ±100 the full control effect; nearly all actives have a fitted effect of over 75% in size
Target sequence (Q96KQ7 913-1193 limits assumed): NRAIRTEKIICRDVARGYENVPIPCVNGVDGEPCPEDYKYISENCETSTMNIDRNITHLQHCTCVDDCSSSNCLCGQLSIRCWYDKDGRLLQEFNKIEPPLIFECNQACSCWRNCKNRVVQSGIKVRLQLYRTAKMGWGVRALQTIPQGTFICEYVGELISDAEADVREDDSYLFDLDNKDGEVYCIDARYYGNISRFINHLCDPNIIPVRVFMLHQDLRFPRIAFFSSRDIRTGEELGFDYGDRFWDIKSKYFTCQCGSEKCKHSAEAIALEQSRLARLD
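Compounds were preincubated with 20 nM G9a for 15 min, after which biotinylated H3K9 peptide (500 nM) and SAM (20 uM) started a 2 h room-temperature reaction. Monomethylated product was quantified by antibody-based AlphaScreen chemiluminescence.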
Sfp PPTase inh = blocks B. subtilis Sfp PPTase activity | 310,000 compounds, 3.5% hits | Q9F4F7 | Biochemical Sfp PPTase activity, qHTS | Potency, µM, without a hit: largest response in the series, negative = inhibition, most hits filed as inhibitors;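 further: the enzyme is Sfp with the accession as filed and its product quenches rhodamine fluorescence; 0% = enzyme reaction without inhibitor and -100% = no enzyme wells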
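Buffer: 50 mM Hepes-Na pH 7.6, 10 mM MgCl2, 0.01% Nonidet P-40, 0.01% BSA. Enzyme 15 nM, pre-exposed to compound 15 min; substrates then added and fluorescence change tracked over 30 min.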
BAZ2B inh = blocks human BAZ2B; Q9UIF8; AlphaScreen BAZ2B-H3K14Ac peptide displacement; Potency, µM (series often up to 114 µM), for inactives: top-dose activity change, negative = inhibition, most hits filed as inhibitors; 360,000 compounds, 4.4% hits; AID 504333; further: on the % scale 0 is the no-effect control and ±100 the full control effect; nearly all actives have a fitted effect of over 60% in size
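AlphaScreen displacement: compounds (up to 110uM) incubated 30 min at room temperature with a preformed 50 nM BAZ2B/50 nM biotinylated H3K14Ac peptide complex in PBS pH 7.4 with Tween-20. Donor and acceptor beads at 10 ug/mL final added, 20 min light-protected before reading.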
G9a inh-2 = inhibits human G9a histone lysine methyltransferase, hit confirmation | 370 compounds, 89% hits | shares compounds with JMJD2A Tudor inh | G9a H3K9 monomethylation, AlphaScreen, 2 h | AID 588344 | Potency, µM, hits mostly inhibitors; further: nearly all actives have a fitted effect of over 65% in size
TbPYK inh = confirmation of Trypanosoma brucei pyruvate kinase inhibitors; shares compounds with PLK1 PBD block; recombinant TbPYK, Kinase-Glo ATP luminescence; Potency, µM (titrated, usually from 76.9 µM), for the others: top-dose activity change, negative = inhibition, hits mostly inhibitors; 890 compounds, 67% hits; further: on the % scale 0 is the no-effect control and ±100 the full control effect; nearly all actives have a fitted effect of over 70% in size
TbPYK ADP-Glo = inhibits T. brucei pyruvate kinase in orthogonal ADP-Glo assay | AID 720584 | 890 compounds, 62% hits | Potency, µM (top dose mostly 76.9 µM), for inactives: at the highest dose activity change, negative = inhibition, most hits filed as inhibitors | recombinant TbPYK, ADP-Glo luminescence, 60 min | shares compounds with PLK1 PBD block; further: on the % scale 0 is the no-effect control and ±100 the full control effect; nearly all actives have a fitted effect of over 75% in size
The depositor's hits bear a star; ? = inconclusive; · = no result given; [ ] = dose if it differs, or a comment. Most compounds without a hit are left out; they make up all but 12% or so of the library. The call rests on the fitted dose curve; in most records, active means well fitted curve in the direction sought with a large enough effect; inconclusive means small, poorly fitted or top-dose-only effect, or another doubt; inactive means no such curve, though single readings can be large; an effect the other way counts as inactive or inconclusive. Potency means the concentration at half of the fitted maximal effect.

SMILES	PLK1 PBD block	JMJD2A Tudor inh	HP1b chromo inh	G9a inh-1	Sfp PPTase inh	BAZ2B inh	TbPYK inh	TbPYK ADP-Glo	others
CCc1ccc(N2CSC3=C(C#N)C(c4cccs4)CC(=O)N3C2)cc1 (stereo unspecified)	18.9µM*	31.6µM*	-33.5%	?	2.51µM*	?	4.47µM*	2µM*
Nc1ccc(S(=O)(=O)NC2=NCCCCC2)cc1	-8.3%	-7.6%	27.8%	·	-3.4%	-1.8%	·	·
CC1CCCCC1NC(=O)COc1ncnc2sccc12 (stereo unspecified)	-8.2%	-12.8%	34.5%	-11.6%[59 µM]	·	11.4%	·	·
COc1cc(/C=N/NC(=O)C(Cc2c[nH]c3ccccc23)NC(=O)OCC(C)C)cc([N+](=O)[O-])c1OCc1ccccc1 (stereo unspecified)	3.5%	-16.8%	26.5%	?	16.4%	-36.9%	·	·
NC1=NC(=O)/C(=C/c2cccc(F)c2)S1	-7.6%	-10.0%	14.3%	3.7%	-4.0%	1.9%	·	·
COc1ccc([N+](=O)[O-])cc1NC(=O)CSc1nc(C)cc(C)n1	13.4µM*	?	18.1%	2.51µM*	22.4µM*	-3.6%	28.2µM*	15.8µM*	G9a inh-2=6.31*
c1ccc(-c2nc(-c3ccco3)cs2)nc1	?	-35.8%	-25.6%	?	44.7µM*	6.4%	-25.8%	-19.6%
COc1ccc(-n2c(=O)c3c(C)c(C)sc3n(CC(=O)NCc3ccc(C)cc3)c2=O)c(OC)c1	·	-11.9%	19.5%	-8.4%[59 µM]	·	-9.7%	·	·
Cc1nnc(NC(=O)c2ccc3c(c2)OCO3)s1	-9.4%	0.3%	23.8%	-2.0%	8.9%	-1.0%	·	·
O=C(Nc1ccc(C(=O)N2CCCC2)cc1)c1ccccc1F	-4.4%	0.0%	8.0%	?	0.6%	0.4%	25.1µM*	10.1%
CCCNC(=O)N(C)C[C@@H]1Oc2ncc(-c3ccncc3)cc2C(=O)N([C@H](C)CO)C[C@@H]1C	-12.8%	·	·	·	·	·	22.4µM*	31.6µM*
O=C(O)/C=C/C(=O)NNC(=O)c1cc(-c2ccccc2)n[nH]1	29.9µM*	?	25.1µM*	20µM*	-40.1%	-1.7%	?	?
CCOc1ccc(-n2c(SCc3ccc([N+](=O)[O-])cc3)nnc2-c2ccccc2)cc1	5.1%	56.2µM*	-0.5%	?	0.3%	-30.4%	11.2µM*	8.91µM*
COc1ccc(S(=O)(=O)N2CCN(CC(=O)c3ccc(O)c(O)c3)CC2)cc1	-10.6%	?	16.2%	28.2µM*	44.7µM*	-37.8%	?	?
COc1ccc(CCNC(=O)c2ccc3c(c2)CCN3S(=O)(=O)c2ccccc2)cc1OC	·	-17.0%	35.2%	?	·	-14.9%	·	·
CC1CCCN(CC(=O)Nc2ccc(S(=O)(=O)N3C(C)CCCC3C)cc2)C1 (stereo unspecified)	-0.5%	·	·	·	·	·	·	·
O=C1/C(=C/c2ccccc2)CCC1C1CCCC1 (stereo unspecified)	-17.6%	17.1%	54.4%	12.3%[59 µM]	-1.9%	-3.7%	·	·
Cc1c(CBr)[n+](=O)c2c(n1[O-])C(Br)CCC2Br (stereo unspecified)	26.7µM*	20µM*	-26.3%	7.94µM*	11.2µM*	28.2µM*	1.12µM*	3.55µM*
Cc1cccc(NC(=O)COC(=O)CN2C(=O)c3ccccc3C2=O)c1C	-0.7%	·	·	·	·	·	·	·
Cc1ccc(NNS(=O)(=O)c2ccc(C)cc2)cc1	3.77µM*	3.16µM*	?	0.794µM*	39.8µM*	20µM*	8.91µM*	?
N#Cc1cccc(N=c2ssnc2Cl)c1	1.68µM*	12.6µM*	?	0.891µM*	7.94µM*	28.2µM*	8.91µM*	7.08µM*
c1ccc(-c2ccc3c(c2)NCCN3)cc1	-15.8%	44.7µM*	?	?	-21.3%	56.2µM*	·	·	G9a inh-2=0.564*
COc1cccc(NC(=O)CN(C)C(=O)Cc2ccc3c(c2)CCC3)c1	-26.1%	-8.3%	14.4%	?	·	7.9%	·	·
CCc1noc(C)c1C(=O)N(CC)CC(=O)NCc1ccc(Cl)cc1	-19.0%	-11.9%	34.2%	17.7%[12.7 µM]	·	-2.5%	·	·
CC1(c2nnnn2Cc2ccccc2)CCC(=O)N1CCCn1ccnc1 (stereo unspecified)	-7.9%	·	·	·	·	·	·	·
SMILES	PLK1 PBD block	JMJD2A Tudor inh	HP1b chromo inh	G9a inh-1	Sfp PPTase inh	BAZ2B inh	TbPYK inh	TbPYK ADP-Glo	others
COc1ccc(OCC(=O)N2CCN(c3cccc(Cl)c3)CC2)cc1	-2.0%	-19.2%	12.3%	-2.4%[59 µM]	6.0%	3.8%	·	·
O=C1S/C(=C\c2ccc(N3CCOCC3)o2)C(=O)N1c1ccccc1	64.7%	-3.8%[11.4 µM]	-8.8%	5.01µM*	3.98µM*	?	?	?
CCOC(=O)C1(CC/C(C)=N\NC(N)=O)CC(C)(C)OC1=O (stereo unspecified)	0.0%	-2.1%	24.4%	-13.5%[59 µM]	9.0%	-19.6%	·	·
COc1ccc(CN2C(=O)CN(S(C)(=O)=O)CC2(C)C(=O)Nc2c(C)cccc2C)cc1 (stereo unspecified)	-7.6%	·	·	·	·	·	·	·
CN(C)Cc1cc(C(C)(C)c2cc(CN(C)C)c(O)c(CN(C)C)c2)cc(CN(C)C)c1O	-7.7%	-47.6%	?	?	-2.8%	-6.6%	·	·
CC(=O)Oc1ccc(N2C(=O)C3C4C=CC(CO)(O4)C3C2=O)cc1 (stereo unspecified)	26.7µM*	44.7µM*	?	1µM*	15.8µM*	13.9%	-48.2%	?
CC(C)C[C@H](NC(=O)c1[nH]cnc1C(=O)N[C@@H](C)c1ccccc1)C(=O)OCc1ccccc1	-2.1%	-35.2%	32.5%	19.3%[12.7 µM]	29.5%	3.3%	·	·
COC(=O)/C(=N\Nc1ccccc1)Sc1nnc(-c2ccc(OC)cc2)n1C	-4.2%	?	23.6%	5.01µM*	-13.6%	-5.3%	17.8µM*	17.8µM*
CSCC[C@H](NC(=O)[C@H](CC(C)C)NC(=O)CCNC(=O)[C@@H](NC(=O)[C@H](Cc1ccccc1)NC(=O)[C@H](CO)NC(=O)[C@@H](N)CC(=O)O)C(C)C)C(N)=O	·	·	·	·	2.9%	·	·	·
COc1ccc(-c2csc(/C(C#N)=C\c3ccc(OC)c([N+](=O)[O-])c3)n2)cc1	-5.2%	6.0%	36.3%	13.2%[59 µM]	2.3%	3.6%	·	·
